Where “and” joins values, the source holds several entries; their conditions need not be identical. Identical values can stand only once. Inconclusive results are not listed. A structure can be active in one record and inactive in another. Calls of active or inactive are those of the source. Unless noted, the call rests on the fitted dose curve; in most records, active means well fitted curve in the direction sought with a large enough effect in the repeat runs; inconclusive means weak or mixed curves; inactive means no such curve, though single readings can be large; an effect the other way counts as inactive or inconclusive.

Here are results for 7 compounds from PubChem BioAssay (Tox21).

Experiment [1] in a line: qHTS assay to identify small molecule antagonists of the sonic hedgehog signaling (Shh) pathway (AID 1259369; calls by dose curve; further: nearly all actives have a fitted effect of over 45% in size; further: potency means the concentration at half of the fitted maximal effect). In short, it runs like this: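 Stable Gli1-Luc reporter NIH/3T3 clone; quantitative HTS in stimulated mode with conditioned medium. Luminescence measured after 24hr compound treatment at 37 C.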
For orientation: In qHTS, concentration-response curves come from the screen itself.

The target of experiment [2] is Estrogen receptor beta (Homo sapiens) (UniProt Q92731). As to the kind of experiment: qHTS assay to identify small molecule agonists of the estrogen receptor beta (ER-beta) signaling pathway (AID 1259377; active means well fitted activation curve with a large enough effect in the signal ratio in the repeat runs, not every such curve was filed as active; the % refers to the signal ratio; further: potency means the concentration at half of the fitted maximal effect). In a few lines: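 qHTS in ER-beta-UAS-bla HEK293T cells: 6 hr settling, then 16 hr compound at 37C, then LiveBLAzer substrate 2 h at RT before fluorescence reading.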
Chain of Estrogen receptor beta (Homo sapiens) (Q92731 whole entry, looked up): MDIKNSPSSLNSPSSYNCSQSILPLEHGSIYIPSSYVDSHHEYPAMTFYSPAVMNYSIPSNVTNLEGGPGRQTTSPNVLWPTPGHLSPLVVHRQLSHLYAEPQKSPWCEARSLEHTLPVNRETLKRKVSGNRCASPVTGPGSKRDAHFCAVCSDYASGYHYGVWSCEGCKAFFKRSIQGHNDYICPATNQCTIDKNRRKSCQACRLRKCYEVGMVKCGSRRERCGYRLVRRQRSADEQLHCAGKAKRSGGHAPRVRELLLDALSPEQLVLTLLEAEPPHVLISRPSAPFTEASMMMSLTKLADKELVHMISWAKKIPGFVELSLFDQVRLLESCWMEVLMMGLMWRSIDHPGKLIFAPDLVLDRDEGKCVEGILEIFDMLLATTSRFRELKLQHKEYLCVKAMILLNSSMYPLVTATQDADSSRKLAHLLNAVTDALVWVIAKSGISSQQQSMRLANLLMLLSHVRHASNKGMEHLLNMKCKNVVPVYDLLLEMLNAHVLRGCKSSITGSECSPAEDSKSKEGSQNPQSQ

A short description of experiment [3]: qHTS assay to identify small molecule agonists of the androgen receptor (AR) signaling pathway in the presence of an antagonist - cell viability counter screen (AID 1259379). Further: nearly all actives have a fitted effect of over 25% in size. Further: potency means the concentration at half of the fitted maximal effect. In short, it runs like this: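 Nilutamide-containing (3.0uM final) MDA-kb2 cultures, 3,000 cells/well, were treated with compounds across 15 concentrations. After 16 hr at 37C with no CO2, cell viability was determined by CellTiter-Fluor fluorescence in the luciferase assay wells.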

Experiment [4] in a line: qHTS assay to identify small molecule agonists of the estrogen receptor beta (ER-beta) signaling pathway - cell viability counter screen (AID 1259380). Further: nearly all actives have a fitted effect of over 30% in size. Further: potency means the concentration at half of the fitted maximal effect. In short, it runs like this:
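Steps: plate ER-beta-UAS-bla HEK293T cells, rest 6 hr; add compounds in DMSO; incubate 16 hr at 37C, 5% CO2; add FRET substrate 2 hr; add CellTiter-Glo, wait 30 min at room temperature; read luminescence.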

A short description of experiment [5]: qHTS assay to identify small molecule antagonists of the estrogen receptor beta (ER-beta) signaling pathway - cell viability counter screen (AID 1259382). Further: nearly all actives have a fitted effect of over 55% in size. Further: potency means the concentration at half of the fitted maximal effect. In short, it runs like this:
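Viability is scored by CellTiter-Glo luminescence (30 min, room temperature) in ER-beta-UAS-bla HEK293T wells already read for reporter fluorescence. Compound exposure lasts 16 hr at 37C alongside 1nM 17-beta-estradiol in charcoal-stripped serum medium.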

Experiment [6] in a line: qHTS assay to identify small molecule agonists or antagonists of the thyroid stimulating hormone receptor (TSHR) signaling pathway - wild type cell line counter screen (AID 1259384; calls by dose curve). In a few lines:
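Wild-type HEK293 cells were plated 18 h at 37 C/5% CO2, pin-dosed with compound plus Ro20-1724 medium, held 30 min at room temperature, then given cAMP-d2 and anti-cAMP-cryptate; fluorescence was read after 1 h. Fifteen concentrations, triplicate.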

The nature of experiment [7]: qHTS assay to identify small molecule agonists of the estrogen receptor alpha (ER-alpha) signaling pathway in the presence of an antagonist - cell viability counter screen (AID 1259386).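 Further: cells exposed to compounds for 22 h at 37 °C before the viability read; nearly all actives have a fitted effect of over 30% in size.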 Further: potency means the concentration at half of the fitted maximal effect. In a few lines: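 In this counter screen, compound effects on VM7Luc4E2 viability were tested in the presence of the antagonist ICI-182,780 at 10.0nM final. Compounds were dosed at 15 concentrations, exposure lasted 22hr, and the CellTiter-Fluor signal was read.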

For experiment [8], the target named is Progesterone receptor (Homo sapiens) (UniProt P06401). As to the kind of experiment: qHTS assay to identify small molecule agonists of the progesterone receptor (PR) signaling pathway (AID 1346784; calls by dose curve; further: nearly all actives have a fitted effect of over 30% in size). In a few lines: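 Fluorescence from LiveBLAzer B/G FRET substrate cleavage (2 hr, RT) reported PR activation in PR-UAS-bla HEK 293T cells treated 16 hr at 37C/5% CO2 with compounds; medium contained 2% charcoal-stripped FBS.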
Chain of Progesterone receptor (Homo sapiens) (P06401 whole entry, looked up): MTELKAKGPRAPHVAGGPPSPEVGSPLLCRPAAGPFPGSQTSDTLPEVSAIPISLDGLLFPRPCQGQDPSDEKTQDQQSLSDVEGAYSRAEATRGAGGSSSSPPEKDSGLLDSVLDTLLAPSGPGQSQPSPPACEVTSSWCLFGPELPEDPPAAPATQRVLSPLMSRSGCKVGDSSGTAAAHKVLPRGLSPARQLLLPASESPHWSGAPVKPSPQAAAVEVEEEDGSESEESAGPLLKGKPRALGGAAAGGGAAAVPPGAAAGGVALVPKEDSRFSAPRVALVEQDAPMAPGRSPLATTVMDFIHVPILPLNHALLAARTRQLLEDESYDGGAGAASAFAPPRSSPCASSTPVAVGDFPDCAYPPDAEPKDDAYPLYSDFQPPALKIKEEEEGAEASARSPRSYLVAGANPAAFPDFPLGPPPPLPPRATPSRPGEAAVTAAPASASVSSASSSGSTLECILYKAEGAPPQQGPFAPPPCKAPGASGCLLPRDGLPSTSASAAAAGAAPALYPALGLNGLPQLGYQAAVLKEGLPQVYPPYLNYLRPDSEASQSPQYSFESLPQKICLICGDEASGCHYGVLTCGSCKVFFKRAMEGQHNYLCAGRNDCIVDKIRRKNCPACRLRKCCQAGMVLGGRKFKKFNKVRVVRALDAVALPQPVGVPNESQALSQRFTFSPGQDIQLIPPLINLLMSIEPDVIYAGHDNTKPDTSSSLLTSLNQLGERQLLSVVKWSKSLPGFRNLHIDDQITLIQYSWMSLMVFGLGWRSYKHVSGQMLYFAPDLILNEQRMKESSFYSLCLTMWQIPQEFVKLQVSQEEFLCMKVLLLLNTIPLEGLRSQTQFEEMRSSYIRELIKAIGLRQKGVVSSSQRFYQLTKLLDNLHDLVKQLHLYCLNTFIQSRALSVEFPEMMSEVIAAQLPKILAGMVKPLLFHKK

Experiment [9] can be described thus: qHTS assay to identify small molecule antagonists of the TGF-beta/Smad signaling pathway - cell viability counter screen (AID 1346824). Further: nearly all actives have a fitted effect of over 50% in size. In a few lines:
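SBE-bla HEK 293T cells were plated overnight at 37 C, then given compounds in DMSO plus TGF-beta1 (added as 0.25 ng/mL solution) for 5 hr. After the bla read, CellTiter-Glo was added to the same wells and luminescence read after 30 min at room temperature.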

Experiment [10] in a line: qHTS assay to identify small molecule agonists of the TGF-beta/Smad signaling pathway - cell viability counter screen (AID 1346829). Further: top concentration of the series differs between compounds; nearly all actives have a fitted effect of over 45% in size. In short, it runs like this:
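HEK 293T SBE-bla line, 5 hr compound exposure at 37 C, multiplexed CellTiter-Glo viability read by luminescence.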

The nature of experiment [11]: qHTS assay to identify small molecule agonists of the TGF-beta/Smad signaling pathway (AID 1346859; active means well fitted activation curve with a large enough effect in the signal ratio in the repeat runs, not every such curve was filed as active; the % refers to the signal ratio; further: series mostly up to about 77 µM). In a few lines:
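After overnight seeding, SBE-bla HEK 293T cells are dosed with compounds in DMSO and kept 5 hr at 37 C, 5% CO2. LiveBLAzer-type FRET substrate is then applied for 2 hr at room temperature.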

For experiment [12], the target named is Thyrotropin-releasing hormone receptor (Homo sapiens) (UniProt P34981). As to the kind of experiment: qHTS assay to identify small molecule antagonists of the thyrotropin-releasing hormone receptor (TRHR) signaling pathway (AID 1346877; active means well fitted inhibition curve with a large enough effect in the repeat runs, not every such curve was filed as active; further: series mostly up to about 51 µM). In short, it runs like this: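 Kinetic fluorescence (3 min, 1 s resolution) following stimulation with TRH at 1 nM final; HEK293 cells bearing human TRHR; 5 min compound preincubation at RT; concentration-response over 15 points, triplicates.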
Chain of Thyrotropin-releasing hormone receptor (Homo sapiens) (P34981 whole entry, looked up): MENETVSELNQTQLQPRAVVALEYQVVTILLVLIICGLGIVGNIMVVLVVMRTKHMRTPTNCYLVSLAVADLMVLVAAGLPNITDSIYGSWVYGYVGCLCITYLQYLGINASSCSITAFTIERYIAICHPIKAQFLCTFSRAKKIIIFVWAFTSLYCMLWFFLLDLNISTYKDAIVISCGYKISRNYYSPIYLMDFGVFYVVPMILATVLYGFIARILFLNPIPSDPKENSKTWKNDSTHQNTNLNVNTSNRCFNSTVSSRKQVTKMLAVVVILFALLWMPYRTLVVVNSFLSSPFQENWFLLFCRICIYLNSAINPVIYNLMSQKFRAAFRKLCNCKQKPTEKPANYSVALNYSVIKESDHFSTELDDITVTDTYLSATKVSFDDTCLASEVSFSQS

Experiment [13] shares this target. As to the kind of experiment: qHTS assay to identify small molecule agonists of the thyrotropin-releasing hormone receptor (TRHR) signaling pathway (AID 1346891; calls by dose curve;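 further: HEK293 cells expressing TRHR with calcium dye readout; series mostly up to about 58 µM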). In a few lines: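 Compounds were tested as agonists at 15 concentrations, in triplicate, on TRHR-Hek293 cells; calcium-sensitive dye fluorescence was recorded for 3 min following addition.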
Experiment [14] can be described thus: qHTS assay to identify small molecule antagonists of the progesterone receptor (PR) signaling pathway - cell viability counter screen (AID 1346798). Further: series mostly up to about 92 µM; nearly all actives have a fitted effect of over 50% in size. In short, it runs like this: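 CellTiter-Glo luminescence; PR-UAS-bla HEK293T, 3,000 cells/well; compound + R5020, 16 hr, 37C/5% CO2; 30 min RT before read.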
The nature of experiment [15]: qHTS assay to identify small molecule agonists of the progesterone receptor (PR) signaling pathway - cell viability counter screen (AID 1346799; calls by dose curve; further: nearly all actives have a fitted effect of over 45% in size; further: potency means the concentration at half of the fitted maximal effect). In a few lines: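 In parallel with the beta-lactamase readout, cytotoxicity toward PR-UAS-bla HEK293T cells was measured by CellTiter-Glo luminescence following 16 hr compound incubation in 2% charcoal-stripped FBS medium.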

Experiment [16] deals with Estrogen receptor beta (Homo sapiens) (UniProt Q92731). As to the kind of experiment: qHTS assay to identify small molecule antagonists of the estrogen receptor beta (ER-beta) signaling pathway (AID 1259378; active means well fitted inhibition curve with a large enough effect in the signal ratio in the repeat runs, not every such curve was filed as active; the % refers to the signal ratio; further: potency means the concentration at half of the fitted maximal effect). In a few lines:
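ER-beta-UAS-bla HEK293T (GripTite) cells in 2% charcoal-stripped FBS medium were preincubated 6 hr at 37C, dosed with compound, then stimulated with 1 nM E2 (final) for 16 hr; beta-lactamase reporter read by B/G FRET fluorescence after 2 hr substrate loading.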

Experiment [17] has as its target Thyrotropin receptor (Homo sapiens) (UniProt P16473). Briefly: qHTS assay to identify small molecule antagonists of the thyroid stimulating hormone receptor (TSHR) signaling pathway (AID 1259385; calls by dose curve; further: nearly all actives have a fitted effect of over 20% in size). In short, it runs like this:
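TSHR-HEK293 cells were plated and held 18 h at 37C/5% CO2, then given compound plus Ro20-1724 and stimulated with TSH at 1.5 ng/mL final. After 30 min at room temperature, cAMP was detected with cAMP-d2/anti-cAMP-cryptate (1 h) by fluorescence.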

The target in experiment [18] is Estrogen receptor (Homo sapiens) (UniProt P03372). Briefly: qHTS assay to identify small molecule agonists of the estrogen receptor alpha (ER-alpha) signaling pathway in the presence of an antagonist (AID 1259383; calls by dose curve; further: top concentration of the series differs between compounds; nearly all actives have a fitted effect of over 15% in size). In short, it runs like this: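 Readout was ERE-driven luciferase luminescence in VM7Luc4E2 cells, which express full-length ER-alpha endogenously. Compounds were tested at 15 concentrations for 22hr alongside 10.0nM ICI-182,780 (final concentration).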
Chain of Estrogen receptor (Homo sapiens) (P03372 whole entry, looked up): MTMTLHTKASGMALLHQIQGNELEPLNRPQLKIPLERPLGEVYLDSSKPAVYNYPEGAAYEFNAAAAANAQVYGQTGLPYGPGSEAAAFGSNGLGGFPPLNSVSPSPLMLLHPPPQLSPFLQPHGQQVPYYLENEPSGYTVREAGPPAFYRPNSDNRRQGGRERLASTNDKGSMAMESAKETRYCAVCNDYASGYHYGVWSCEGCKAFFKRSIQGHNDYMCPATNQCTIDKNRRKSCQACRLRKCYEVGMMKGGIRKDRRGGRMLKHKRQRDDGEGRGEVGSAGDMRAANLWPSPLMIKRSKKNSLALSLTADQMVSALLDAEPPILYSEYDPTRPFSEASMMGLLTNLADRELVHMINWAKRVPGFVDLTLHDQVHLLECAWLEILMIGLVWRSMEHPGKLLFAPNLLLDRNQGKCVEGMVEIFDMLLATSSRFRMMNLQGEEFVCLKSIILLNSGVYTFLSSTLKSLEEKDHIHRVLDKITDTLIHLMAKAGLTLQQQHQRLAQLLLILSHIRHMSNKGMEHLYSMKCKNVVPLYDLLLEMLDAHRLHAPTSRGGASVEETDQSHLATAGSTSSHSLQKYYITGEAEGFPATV

Experiment [19] addresses Progesterone receptor (Homo sapiens) (UniProt P06401). Briefly: qHTS assay to identify small molecule antagonists of the progesterone receptor (PR) signaling pathway (AID 1346795; active means well fitted inhibition curve with a large enough effect in the signal ratio in the repeat runs, not every such curve was filed as active; the % refers to the signal ratio). In a few lines: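 Fluorescence intensity measured 2 hr after adding beta-lactamase FRET substrate to PR-UAS-bla HEK293T cells that had been co-treated 16 hr with compound and 1 nM R5020 (final concentration) in 2% charcoal-stripped FBS.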

Experiment [20] concerns the target Androgen receptor (Homo sapiens) (UniProt P10275). As to the kind of experiment: qHTS assay to identify small molecule agonists of the androgen receptor (AR) signaling pathway in the presence of an antagonist (AID 1259381; calls by dose curve; further: nearly all actives have a fitted effect of over 15% in size). In a few lines: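 Reporter-gene luminescence from MDA-kb2 cells exposed 16hr at 37C (0% CO2) to 15-point compound titrations with 3.0uM final nilutamide as AR antagonist.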

Chain of Thyrotropin receptor (Homo sapiens) (P16473 whole entry, looked up): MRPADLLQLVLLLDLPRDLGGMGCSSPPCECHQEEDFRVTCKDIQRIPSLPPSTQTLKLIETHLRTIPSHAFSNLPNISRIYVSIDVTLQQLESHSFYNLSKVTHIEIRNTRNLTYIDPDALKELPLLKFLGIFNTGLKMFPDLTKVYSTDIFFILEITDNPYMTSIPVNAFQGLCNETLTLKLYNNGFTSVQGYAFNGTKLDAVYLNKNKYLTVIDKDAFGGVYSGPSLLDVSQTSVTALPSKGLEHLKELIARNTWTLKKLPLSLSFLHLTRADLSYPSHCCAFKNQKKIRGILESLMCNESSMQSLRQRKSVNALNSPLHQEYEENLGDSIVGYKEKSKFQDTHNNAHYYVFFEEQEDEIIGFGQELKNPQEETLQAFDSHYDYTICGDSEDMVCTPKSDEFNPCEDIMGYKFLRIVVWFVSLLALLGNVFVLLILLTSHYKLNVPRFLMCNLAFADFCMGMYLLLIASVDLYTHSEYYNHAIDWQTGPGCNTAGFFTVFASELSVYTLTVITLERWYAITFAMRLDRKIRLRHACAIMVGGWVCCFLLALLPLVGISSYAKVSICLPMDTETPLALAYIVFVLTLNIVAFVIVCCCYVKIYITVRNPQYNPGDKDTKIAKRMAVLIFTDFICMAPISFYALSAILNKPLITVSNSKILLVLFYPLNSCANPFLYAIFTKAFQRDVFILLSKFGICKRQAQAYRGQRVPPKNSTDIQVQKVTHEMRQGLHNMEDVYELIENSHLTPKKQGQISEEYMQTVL
Chain of Androgen receptor (Homo sapiens) (P10275 whole entry, looked up): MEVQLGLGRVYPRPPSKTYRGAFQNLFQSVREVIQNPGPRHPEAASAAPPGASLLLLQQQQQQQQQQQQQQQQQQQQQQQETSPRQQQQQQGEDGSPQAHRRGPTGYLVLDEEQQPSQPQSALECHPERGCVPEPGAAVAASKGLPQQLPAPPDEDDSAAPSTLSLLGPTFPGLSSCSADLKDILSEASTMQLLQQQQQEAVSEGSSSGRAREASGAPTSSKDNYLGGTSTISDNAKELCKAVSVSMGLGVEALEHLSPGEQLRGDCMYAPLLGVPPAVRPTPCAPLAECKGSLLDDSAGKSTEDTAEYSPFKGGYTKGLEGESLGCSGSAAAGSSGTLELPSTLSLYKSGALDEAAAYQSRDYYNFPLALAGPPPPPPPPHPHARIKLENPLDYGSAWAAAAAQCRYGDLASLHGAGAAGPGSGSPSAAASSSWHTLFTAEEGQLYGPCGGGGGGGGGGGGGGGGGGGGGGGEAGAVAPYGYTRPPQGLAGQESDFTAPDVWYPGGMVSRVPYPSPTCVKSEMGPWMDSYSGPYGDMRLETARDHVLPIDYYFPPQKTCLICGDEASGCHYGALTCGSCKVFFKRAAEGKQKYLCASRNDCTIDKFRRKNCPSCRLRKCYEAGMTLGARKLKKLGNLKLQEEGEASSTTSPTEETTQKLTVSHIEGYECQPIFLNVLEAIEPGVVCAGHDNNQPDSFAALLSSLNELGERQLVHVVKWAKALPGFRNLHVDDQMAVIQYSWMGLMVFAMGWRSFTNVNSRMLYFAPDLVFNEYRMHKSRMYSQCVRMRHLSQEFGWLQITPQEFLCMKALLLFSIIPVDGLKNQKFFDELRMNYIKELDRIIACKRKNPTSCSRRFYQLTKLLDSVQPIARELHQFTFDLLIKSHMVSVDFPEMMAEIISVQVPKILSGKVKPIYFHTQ

Consider `O=C(c1ccc(O)cc1)c1ccc(O)cc1O`, for which the Potency is 55 µM (active) in [1]; 13.8 µM (active) and 12.2 µM (active) in experiment [2]. Also, the Potency result in experiment [3], in experiment [4], in [5], in experiment [7], in experiment [8] and in [9] was “inactive” each time. Besides, the Potency entry in [10] and in [13] was “inactive” in each case. Moreover, the compound was called inactive in experiment [6], in experiment [11] and in [12].
Take `Cc1cc(O)c2c(c1)C(=O)c1cc(O)cc(O)c1C2=O`: the Potency in [1] is 34.4 µM (active); in experiment [2], 4.86 µM (active); in experiment [3], 26.7 µM (active) and 30.6 µM (active); in experiment [7], 15.4 µM (active). Besides, the Potency result in [4], in experiment [5], in experiment [8], in experiment [14], in experiment [15] and in [9] was “inactive” each time. In addition, the Potency result in [10] and in experiment [13] was “inactive” each time. For the same compound, the result in experiment [6] and in [12] was inactive.
Turning to `O=C(Oc1ccccc1)c1ccc(O)cc1`, the Potency entry in [1], in [3], in experiment [4], in experiment [5], in experiment [7] and in experiment [8] was “inactive” in each case. Moreover, the Potency result in [14], in experiment [15], in [9], in experiment [10] and in experiment [13] was “inactive” in each case. For the same compound, the Potency in experiment [16] was 48.9 µM (active). Further, the compound was classed as inactive in experiment [6], in [17], in experiment [11] and in [12].
Regarding `CC(C)n1c(/C=C/[C@@H](O)C[C@@H](O)CC(=O)O)c(-c2ccc(F)cc2)c2ccccc21`, the Potency entry in experiment [3], in experiment [7], in [8], in experiment [9], in [10] and in experiment [13] was “inactive” in each case. The Potency in experiment [4] is 13.7 µM (active) and 4.73 µM (active); in experiment [5], 15.4 µM (active); in experiment [15], 0.77 µM (active). Moreover, the compound was called inactive in experiment [11] and in experiment [12].
In the case of `CCCCCCOC(C)=O`, the Potency entry in [1], in [3], in experiment [5], in experiment [18], in [7] and in experiment [8] was “inactive” in each case. In experiment [10], the Potency entry was “inactive”. For the same compound, the Potency result was “inactive and 30.6 µM (active)” in [4]; “inactive and 8.63 µM (active)” in experiment [15]. Also, the compound was classed as inactive in experiment [6], in [17] and in experiment [11].
For the compound `OC[C@@H](O)[C@@H](O)[C@H](O)[C@@H](O)CO`, the Potency result in experiment [1], in [3], in experiment [4], in [5], in experiment [7] and in experiment [8] was “inactive” in each case. For the same compound, the Potency result in experiment [19], in experiment [14], in experiment [15], in experiment [9] and in experiment [10] was “inactive” throughout. Besides, the result in experiment [6] and in experiment [11] was inactive.
In the case of `CCCCCCCCCC(=O)O`, the Potency entry in [1], in experiment [3], in [4], in experiment [20], in experiment [5] and in experiment [7] was “inactive” in each case. The Potency entry in experiment [8], in experiment [19], in experiment [14], in experiment [15], in experiment [9] and in experiment [10] was “inactive” throughout. In experiment [13], the Potency result is “inactive”. The result in experiment [6], in experiment [17], in [11] and in [12] was inactive.
